Results on three compounds are retold here after PubChem BioAssay (EPA / NIEHS).

Several values for one entry are separate records, joined by “and”; a condition that tells them apart may be missing. Equal values may be shown once. Results filed as inconclusive are left out. Where a structure was tested more than once in an assay, its records may differ in their call. Activity calls are given as the source filed them. Rule for the calls, unless noted: active = hit-call score of the fitted dose curve at least 0.9, where 1 is the maximum; inactive = score below 0.9.

Experiment [1] deals with Paired box protein Pax-6 (Homo sapiens) (UniProt P26367). Nature of the experiment: ATG_Pax6_CIS: Attagene CIS-FACTORIAL HepG2 Assay for human Paired Box 6 (PAX6) (AID 2282956). The note with it: HepG2 CIS-FACTORIAL PAX6 reporter transcription, RNA readout; actives raise or lower the signal. Summed up: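 Multiplexed cis-reporter HepG2 system; 24 h treatment; reporter mRNA read by RT-PCR/CE fluorescence; bidirectional fit vs DMSO.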
Paired box protein Pax-6 (Homo sapiens), sequence (P26367 whole entry, looked up): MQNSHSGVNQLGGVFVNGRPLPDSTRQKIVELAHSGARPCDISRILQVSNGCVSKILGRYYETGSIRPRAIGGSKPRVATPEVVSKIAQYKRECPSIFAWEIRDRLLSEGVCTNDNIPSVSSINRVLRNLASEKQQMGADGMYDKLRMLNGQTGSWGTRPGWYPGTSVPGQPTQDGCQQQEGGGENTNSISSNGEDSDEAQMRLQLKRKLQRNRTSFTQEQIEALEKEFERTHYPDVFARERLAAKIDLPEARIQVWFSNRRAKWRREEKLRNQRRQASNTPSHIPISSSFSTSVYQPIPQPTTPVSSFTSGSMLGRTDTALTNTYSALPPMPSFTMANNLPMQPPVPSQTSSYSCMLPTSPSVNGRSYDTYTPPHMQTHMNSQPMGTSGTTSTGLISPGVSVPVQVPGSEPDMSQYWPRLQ

Experiment [2] is described as follows: ATG_PXRE_CIS: Attagene CIS-FACTORIAL HepG2 Assay for human Pregnane X Receptor Element (PXRE) (AID 2282957). The settings on record: HepG2 Attagene CIS-FACTORIAL PXRE reporter, mRNA; actives raise or lower the signal. Summed up: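 HepG2 cells transiently transfected with cis-regulated multiple reporter transcription units; endogenous factor activity measured as reporter mRNA 24 h after dosing. RT-PCR, fluorescent primer extension, HpaI digestion, capillary electrophoresis; bidirectional fit versus DMSO baseline.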

Experiment [3] is described as follows: ATG_PPRE_CIS: Attagene CIS-FACTORIAL HepG2 Assay for human Peroxisome Proliferator-activated Response Element (PPRE) (AID 2282958). The note with it: HepG2 PPRE cis-element reporter, Attagene transcription factor profiling; actives raise or lower the signal. Summed up: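 In this cell-based multiplex, a PPRE cis element drives a reporter sequence in transiently transfected HepG2 cells. Following 24 h treatment, labeled cDNA amplicons are sized and quantified by capillary electrophoresis, with DMSO defining baseline.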

The nature of experiment [4]: ATG_RORE_CIS: Attagene CIS-FACTORIAL HepG2 Assay for human RAR-related Orphan Receptor Element (RORE) (AID 2282959). The settings on record: HepG2 Attagene cis-factorial RORE reporter, mRNA; actives raise or lower the signal. Summed up:
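Endogenous factor activity at a cis response element is read as reporter transcript levels in HepG2 cells, 24 h post-dose. Transcripts are quantified by RT-PCR with capillary electrophoresis, and data fitted in both directions against DMSO.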

Experiment [5] can be described thus: ATG_Sox_CIS: Attagene CIS-FACTORIAL HepG2 Assay for human SRY-box transcription factor (SOX) (AID 2282960). The note with it: HepG2 Attagene cis-factorial SOX reporter, mRNA; actives raise or lower the signal. Summed up: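 Measures mRNA induction of a SOX1-associated reporter in HepG2 after 24 h dosing. Fluorescently labelled RT-PCR fragments are separated by capillary electrophoresis, and gain or loss relative to DMSO control is fitted.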

Experiment [6] concerns the target Transcription factor Sp1 (Homo sapiens) (UniProt P08047). Kind of experiment: ATG_Sp1_CIS: Attagene CIS-FACTORIAL HepG2 Assay for human Specificity Protein 1 (Sp1) (AID 2282961). The settings on record: HepG2 Sp1 cis-reporter transcription, actives raise or lower the signal. Summed up: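 Cells: HepG2, transiently transfected with cis-regulated multiplexed reporters. Exposure: 24 h. Detection: reporter transcripts amplified, fluorescently labeled, restriction-digested and sized by capillary electrophoresis. Analysis: bidirectional fit relative to DMSO.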

Experiment [7] in a line: ATG_SREBP_CIS: Attagene CIS-FACTORIAL HepG2 Assay for human Sterol Regulatory Element Binding (SREBP) (AID 2282962). The note with it: HepG2 Attagene cis-factorial SREBP reporter, mRNA; actives raise or lower the signal. Summed up: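 mRNA induction of transfected cis-promoter reporters in HepG2 cells, 24 h post-dose. Detection: RT-PCR with 6-FAM-labelled products, HpaI digest, capillary electrophoresis. DMSO served as negative control and baseline.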

Experiment [8] deals with Signal transducer and activator of transcription 3 (Homo sapiens) (UniProt P40763). Nature of the experiment: ATG_STAT3_CIS: Attagene CIS-FACTORIAL HepG2 Assay for human Signal Transducer and Activator of Transcription 3 (STAT3) (AID 2282963). The note with it: HepG2, Attagene cis-factorial STAT3 reporter transcription; actives raise or lower the signal. Summed up:
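Endogenous STAT3-responsive cis-element activity was read in transiently transfected HepG2 cells after 24 h treatment. Reporter transcripts were quantified via RT-PCR and capillary electrophoresis, with DMSO as negative control and bidirectional curve fitting.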

Experiment [9] is described as follows: ATG_TA_CIS: Attagene CIS-FACTORIAL HepG2 Assay for human TA Basal Promoter (AID 2282964). The settings on record: HepG2 Attagene CIS-factorial TA basal promoter reporter; actives raise or lower the signal. Summed up:
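Steps: transfect HepG2 with MRTUs; dose 24 h; isolate RNA, DNase-treat, reverse-transcribe; PCR and FAM-label reporter cDNA; digest with HpaI 2h at 37 C; run capillary electrophoresis. Activity fitted both directions against DMSO.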

Experiment [10] is described as follows: ATG_TCF_b_cat_CIS: Attagene CIS-FACTORIAL HepG2 Assay for human T-Cell-Factor with beta-catenin (TCF/b-cat) (AID 2282965). The settings on record: HepG2 TCF/beta-catenin cis-reporter transcription, actives raise or lower the signal. Summed up: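 Endogenous TCF/LEF activity read as reporter transcript level via RT-PCR and capillary electrophoresis fluorescence in transfected HepG2, 24 h exposure; gain or loss of signal fitted against DMSO controls.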

A short description of experiment [11]: ATG_TAL_CIS: Attagene CIS-FACTORIAL HepG2 Assay for human TAL Basal Promoter (AID 2282966).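 Note: background control endpoint measuring basal TAL promoter reporter mRNA not a specific factor.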 The note with it: HepG2 Attagene cis-factorial TAL promoter reporter; actives raise or lower the signal. Summed up:
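HepG2 cells were transiently transfected with promoter-driven multiplexed reporter units and dosed for 24 h. Reporter mRNA was measured by RT-PCR with capillary electrophoresis fluorescence; bidirectional fits used DMSO as baseline, serving as a background control.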

The nature of experiment [12]: ATG_TGFb_CIS: Attagene CIS-FACTORIAL HepG2 Assay for human Transforming Growth Factor (TGF) (AID 2282967). The settings on record: HepG2 Attagene CIS TGFb reporter, mRNA transcription; actives raise or lower the signal. Summed up:
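Cells were dosed for 24 hours, after which total RNA was reverse-transcribed and reporter sequences amplified, labeled and sized by capillary electrophoresis. Activity was fitted in both directions against DMSO.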

Experiment [13] in a line: ATG_VDRE_CIS: Attagene CIS-FACTORIAL HepG2 Assay for human Vitamin D Receptor Element (VDRE) (AID 2282968). The settings on record: HepG2 VDRE cis-reporter transcription, actives raise or lower the signal. Summed up: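 Reporter mRNA induction, quantified by capillary electrophoresis of fluorescently labelled RT-PCR products, was read 24 h after dosing HepG2 cells carrying transiently transfected cis-regulated reporter units; gain or loss relative to DMSO.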

For experiment [14], the target named is Estrogen receptor (Homo sapiens) (UniProt P03372). Nature of the experiment: ATG_ERa_TRANS: Attagene TRANS-FACTORIAL HepG2 Assay for human Estrogen Receptor alpha (ERa) (AID 2282970; active = hit-call score of the fitted dose curve at least 0.9, where 1 is the maximum). The note with it: HepG2 Attagene TRANS ERa GAL4 reporter, mRNA. Summed up: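 HepG2 cells transiently transfected with multiplexed GAL4-UAS reporter units; ERa activity read via exogenous chimeric NR-Gal4 protein. After 24 hour compound exposure, reporter mRNA measured by RT-PCR with 6-FAM labelling and capillary electrophoresis; gain-of-signal fitted relative to DMSO.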
Estrogen receptor (Homo sapiens), sequence (P03372 whole entry, looked up, the tested form may be a part): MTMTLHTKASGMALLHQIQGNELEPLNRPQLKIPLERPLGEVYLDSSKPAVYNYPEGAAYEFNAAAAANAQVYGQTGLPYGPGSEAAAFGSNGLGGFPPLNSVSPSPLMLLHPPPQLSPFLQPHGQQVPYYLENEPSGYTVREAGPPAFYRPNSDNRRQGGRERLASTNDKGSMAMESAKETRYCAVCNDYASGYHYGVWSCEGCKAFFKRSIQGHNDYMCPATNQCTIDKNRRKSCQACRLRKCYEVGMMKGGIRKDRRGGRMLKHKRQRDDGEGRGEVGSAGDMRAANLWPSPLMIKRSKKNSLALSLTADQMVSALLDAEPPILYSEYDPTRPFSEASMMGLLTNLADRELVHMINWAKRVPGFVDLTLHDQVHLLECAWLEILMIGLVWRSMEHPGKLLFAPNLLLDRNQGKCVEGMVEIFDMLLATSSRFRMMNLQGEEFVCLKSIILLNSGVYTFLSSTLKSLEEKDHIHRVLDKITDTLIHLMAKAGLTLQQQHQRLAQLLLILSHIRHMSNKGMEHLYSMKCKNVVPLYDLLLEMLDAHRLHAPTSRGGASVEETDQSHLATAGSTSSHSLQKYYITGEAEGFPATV

A short description of experiment [15]: ATG_M_19_TRANS: Attagene TRANS-FACTORIAL HepG2 Assay for M19 Transcription Factor (Internal Marker) (AID 2282974; active = hit-call score of the fitted dose curve at least 0.9, where 1 is the maximum). The note with it: HepG2 Attagene TRANS-FACTORIAL M19 internal marker reporter. Summed up: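 Reporter mRNA induction was measured in transfected HepG2 cells 24 h after dosing. Endpoint fitted upward relative to DMSO and serves as a background control within the multiplexed TRANS panel.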

In experiment [16] the target is X-box-binding protein 1 (Homo sapiens) (UniProt P17861). Nature of the experiment: ATG_Xbp1_CIS: Attagene CIS-FACTORIAL HepG2 Assay for human X-box Binding Protein 1 (XBP1) (AID 2282972). The note with it: HepG2 XBP1 cis-element reporter, Attagene multiplex; actives raise or lower the signal. Summed up: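 Fluorescence-labelled cDNA fragments from reporter transcripts, separated by capillary electrophoresis, give the signal. Source: HepG2 cells transfected with promoter-driven reporter units, harvested 24 h post-dose. DMSO served as reference for bidirectional curve fitting.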
X-box-binding protein 1 (Homo sapiens), sequence (P17861 whole entry, looked up, the tested form may be a part): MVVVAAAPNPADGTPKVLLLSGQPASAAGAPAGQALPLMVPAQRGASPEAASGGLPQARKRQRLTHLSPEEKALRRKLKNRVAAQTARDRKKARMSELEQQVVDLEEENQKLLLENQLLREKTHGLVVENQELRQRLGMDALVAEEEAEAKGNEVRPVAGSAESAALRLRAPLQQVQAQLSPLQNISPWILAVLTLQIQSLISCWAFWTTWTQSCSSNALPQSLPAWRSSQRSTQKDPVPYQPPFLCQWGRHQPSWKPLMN

The nature of experiment [17]: ATG_GAL4_TRANS: Attagene TRANS-FACTORIAL HepG2 Assay for GAL4 (Internal Marker) (AID 2282976; active = hit-call score of the fitted dose curve at least 0.9, where 1 is the maximum). The note with it: HepG2 Attagene TRANS GAL4 internal marker reporter. Summed up: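 HepG2 cells transiently transfected with multiplexed GAL4-UAS reporter constructs were dosed for 24 h. Reporter mRNA was measured by RT-PCR, 6-FAM primer extension, HpaI digestion and capillary electrophoresis, and gain of signal was fitted relative to DMSO.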

Transcription factor Sp1 (Homo sapiens), sequence (P08047 whole entry, looked up): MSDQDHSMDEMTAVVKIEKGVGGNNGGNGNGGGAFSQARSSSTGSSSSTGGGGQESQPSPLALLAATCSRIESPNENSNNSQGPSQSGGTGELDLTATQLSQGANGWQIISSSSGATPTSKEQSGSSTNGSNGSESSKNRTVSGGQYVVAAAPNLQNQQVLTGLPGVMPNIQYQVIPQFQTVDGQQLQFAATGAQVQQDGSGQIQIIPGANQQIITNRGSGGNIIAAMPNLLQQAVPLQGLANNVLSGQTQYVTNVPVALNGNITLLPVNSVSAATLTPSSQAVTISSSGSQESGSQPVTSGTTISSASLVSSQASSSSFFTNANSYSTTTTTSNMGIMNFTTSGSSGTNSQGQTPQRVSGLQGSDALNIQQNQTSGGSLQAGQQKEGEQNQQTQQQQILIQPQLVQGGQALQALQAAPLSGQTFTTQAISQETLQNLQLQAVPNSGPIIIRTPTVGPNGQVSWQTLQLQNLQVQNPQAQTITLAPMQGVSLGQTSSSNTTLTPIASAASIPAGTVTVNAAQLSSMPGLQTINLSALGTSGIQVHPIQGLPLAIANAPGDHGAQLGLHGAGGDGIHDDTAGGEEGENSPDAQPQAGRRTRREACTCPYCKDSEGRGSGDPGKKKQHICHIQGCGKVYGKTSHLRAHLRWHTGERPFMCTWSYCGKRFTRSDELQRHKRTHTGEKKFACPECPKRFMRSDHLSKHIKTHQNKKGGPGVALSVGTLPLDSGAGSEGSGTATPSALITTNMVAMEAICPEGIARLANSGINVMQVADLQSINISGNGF
Signal transducer and activator of transcription 3 (Homo sapiens), sequence (P40763 whole entry, looked up): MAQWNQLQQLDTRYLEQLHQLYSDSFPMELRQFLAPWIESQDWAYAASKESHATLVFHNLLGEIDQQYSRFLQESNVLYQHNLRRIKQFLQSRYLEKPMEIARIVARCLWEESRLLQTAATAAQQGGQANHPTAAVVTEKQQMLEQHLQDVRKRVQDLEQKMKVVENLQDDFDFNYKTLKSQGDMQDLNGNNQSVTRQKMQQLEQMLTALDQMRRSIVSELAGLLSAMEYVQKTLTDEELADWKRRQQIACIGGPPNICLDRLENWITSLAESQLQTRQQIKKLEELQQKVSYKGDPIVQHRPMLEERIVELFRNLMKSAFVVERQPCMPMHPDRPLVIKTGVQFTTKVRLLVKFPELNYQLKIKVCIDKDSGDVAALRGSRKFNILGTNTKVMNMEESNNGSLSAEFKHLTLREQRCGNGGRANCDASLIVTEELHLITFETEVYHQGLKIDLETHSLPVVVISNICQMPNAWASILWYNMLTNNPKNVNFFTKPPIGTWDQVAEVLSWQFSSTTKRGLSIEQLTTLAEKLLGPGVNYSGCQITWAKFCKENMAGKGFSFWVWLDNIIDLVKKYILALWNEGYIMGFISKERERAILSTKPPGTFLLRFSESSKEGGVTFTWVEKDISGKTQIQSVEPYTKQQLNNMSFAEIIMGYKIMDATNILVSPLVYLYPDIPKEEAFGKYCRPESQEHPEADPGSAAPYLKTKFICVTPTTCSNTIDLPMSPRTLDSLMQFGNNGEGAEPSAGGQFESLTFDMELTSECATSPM

With `Cc1cc(F)ccc1-c1cc(N2CC[C@@H](O)[C@H]2CO)ncc1N(C)C(=O)C(C)(C)c1cc(C(F)(F)F)cc(C(F)(F)F)c1`, the compound was called inactive in experiment [1], in experiment [3], in experiment [4], in [5], in [6] and in [7]. Besides, the call in experiment [8], in experiment [9], in experiment [10], in experiment [11], in [12] and in experiment [13] was inactive. Besides, the compound was classed as inactive in experiment [14] and in [15]. Further, the AC50 in experiment [2] is 350 nM (active).
In the case of `CCCCCCCC[Si](OCC)(OCC)OCC`, the result in [1], in experiment [3], in experiment [4], in experiment [5], in experiment [6] and in experiment [7] was inactive. Moreover, the compound was called inactive in [8], in experiment [9], in experiment [11], in experiment [12], in [13] and in experiment [16]. Also, the call in experiment [15] was inactive. Besides, the AC50 in [2] is 8.67 µM (active) [middle of 4 runs]; in experiment [3], 62.9 µM (active) and 70.5 µM (active); in experiment [5], 147 µM (active); in experiment [6], 159 µM (active); in experiment [7], 100 µM (active); in experiment [11], 148 µM (active). Also, in experiment [13], the AC50 is 169 µM (active).
For the compound `CC/C(=C(/CC)c1ccc(O)cc1)c1ccc(O)cc1`, the AC50 in experiment [1] was 14.9 µM (active) and 5.16 µM (active); in [5] it was 11.1 µM (active); in experiment [6] it was 18.2 µM (active); in [10], 11.1 µM (active) and 16.2 µM (active) and 5.89 µM (active); in [13], 8.27 µM (active) and 6.68 µM (active) and 8.92 µM (active). For the same compound, the call in [1], in [5], in experiment [6], in experiment [7], in experiment [8] and in experiment [9] was inactive. The outcome in [10], in [11], in [12], in experiment [13] and in [17] was inactive.

As a reminder, the AC50 is the concentration at which the activity in the assay is half-maximal.
